From PubChem BioAssay (Tox21)
Inconclusive results are not listed. Calls of active or inactive are those of the source. Unless noted, calls come from the whole dose curve; as a rule, active = well fitted curve in the direction sought with a large enough effect in the repeat runs; inconclusive = weak or mixed curves; inactive = no such curve, though single readings can be large; an effect the other way counts as inactive or inconclusive.

What was measured:
[1] = qHTS assay to identify small molecule antagonists of the estrogen receptor beta (ER-beta) signaling pathway - cell viability counter screen (AID 1259382);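 note: HEK293T cells carrying ER-beta-UAS-bla reporter stimulated with estradiol; series mostly up to about 92 µM; nearly all actives have a fitted effect of over 55% in size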
Outline: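 ER-beta-UAS-bla HEK293T cells (2,000/well, 2% charcoal-stripped FBS) were pre-incubated 6 hr at 37C, then given compound plus 1nM final 17-beta-estradiol for 16 hr. Viability was read in the same wells by CellTiter-Glo luminescence after 30 min at room temperature.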

[2] = target: Estrogen receptor (Homo sapiens) (UniProt P03372); experiment: qHTS assay to identify small molecule agonists of the estrogen receptor alpha (ER-alpha) signaling pathway in the presence of an antagonist (AID 1259383; calls by dose curve; note: top concentration of the series differs between compounds; nearly all actives have a fitted effect of over 15% in size)
Sequence of Estrogen receptor (Homo sapiens) (P03372 whole entry, looked up): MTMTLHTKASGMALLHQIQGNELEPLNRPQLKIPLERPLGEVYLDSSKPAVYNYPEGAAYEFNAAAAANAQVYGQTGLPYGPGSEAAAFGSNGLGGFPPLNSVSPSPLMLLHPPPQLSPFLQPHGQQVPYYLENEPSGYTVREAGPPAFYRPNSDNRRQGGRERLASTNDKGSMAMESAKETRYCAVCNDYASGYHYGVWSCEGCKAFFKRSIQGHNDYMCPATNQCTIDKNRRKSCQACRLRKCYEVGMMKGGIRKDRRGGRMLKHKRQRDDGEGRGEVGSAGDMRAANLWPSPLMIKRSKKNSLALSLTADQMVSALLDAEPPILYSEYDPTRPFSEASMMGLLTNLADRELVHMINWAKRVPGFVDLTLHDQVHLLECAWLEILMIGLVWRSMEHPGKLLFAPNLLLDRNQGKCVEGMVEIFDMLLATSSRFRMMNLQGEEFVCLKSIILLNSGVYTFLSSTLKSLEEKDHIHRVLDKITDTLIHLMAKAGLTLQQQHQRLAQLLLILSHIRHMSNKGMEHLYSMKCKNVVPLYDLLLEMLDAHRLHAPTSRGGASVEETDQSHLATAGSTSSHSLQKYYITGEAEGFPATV
Outline: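 VM7Luc4E2 cells (endogenous full-length ER-alpha, 4×ERE-luciferase) were precultured 5 days in phenol red-free medium with 10% charcoal-stripped FBS, given 10.0nM ICI-182,780 (final), then treated with compounds at 15 concentrations for 22hr at 37C; luminescence read with ONE-Glo.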

[3] = qHTS assay to identify small molecule agonists or antagonists of the thyroid stimulating hormone receptor (TSHR) signaling pathway - wild type cell line counter screen (AID 1259384; calls by dose curve)
Outline: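 Wild-type HEK293 cells were plated 18 h at 37 C/5% CO2, pin-dosed with compound plus Ro20-1724 medium, held 30 min at room temperature, then given cAMP-d2 and anti-cAMP-cryptate; fluorescence was read after 1 h. Fifteen concentrations, triplicate.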

[4] = target: Thyrotropin receptor (Homo sapiens) (UniProt P16473); experiment: qHTS assay to identify small molecule antagonists of the thyroid stimulating hormone receptor (TSHR) signaling pathway (AID 1259385; calls by dose curve; note: nearly all actives have a fitted effect of over 20% in size)
Sequence of Thyrotropin receptor (Homo sapiens) (P16473 whole entry, looked up): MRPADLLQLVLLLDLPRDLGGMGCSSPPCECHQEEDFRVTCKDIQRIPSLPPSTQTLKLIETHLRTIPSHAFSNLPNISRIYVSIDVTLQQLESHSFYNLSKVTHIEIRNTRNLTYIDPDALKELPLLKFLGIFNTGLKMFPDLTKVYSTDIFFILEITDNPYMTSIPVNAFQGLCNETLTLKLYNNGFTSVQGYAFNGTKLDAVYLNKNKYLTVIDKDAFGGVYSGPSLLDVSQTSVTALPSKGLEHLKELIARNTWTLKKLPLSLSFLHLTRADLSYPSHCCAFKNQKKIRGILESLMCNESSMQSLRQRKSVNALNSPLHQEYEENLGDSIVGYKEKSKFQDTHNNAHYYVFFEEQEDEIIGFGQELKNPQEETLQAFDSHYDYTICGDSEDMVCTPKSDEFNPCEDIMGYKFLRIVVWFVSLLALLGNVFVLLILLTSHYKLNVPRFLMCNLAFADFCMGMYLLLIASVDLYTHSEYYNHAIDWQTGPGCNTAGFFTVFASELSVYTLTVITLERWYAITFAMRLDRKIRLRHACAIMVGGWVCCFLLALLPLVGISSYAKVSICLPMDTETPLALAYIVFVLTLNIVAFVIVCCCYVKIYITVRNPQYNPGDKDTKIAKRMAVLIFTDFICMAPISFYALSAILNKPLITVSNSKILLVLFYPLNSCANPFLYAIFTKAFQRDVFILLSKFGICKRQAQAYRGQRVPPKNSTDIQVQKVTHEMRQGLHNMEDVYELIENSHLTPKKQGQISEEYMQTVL
Outline: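 TSHR-HEK293 cells were plated and held 18 h at 37C/5% CO2, then given compound plus Ro20-1724 and stimulated with TSH at 1.5 ng/mL final. After 30 min at room temperature, cAMP was detected with cAMP-d2/anti-cAMP-cryptate (1 h) by fluorescence.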

[5] = qHTS assay to identify small molecule agonists of the estrogen receptor alpha (ER-alpha) signaling pathway in the presence of an antagonist - cell viability counter screen (AID 1259386);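 note: series mostly up to about 92 µM; cells exposed to compounds for 22 h at 37 °C before the viability read; nearly all actives have a fitted effect of over 30% in size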
Outline: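 VM7Luc4E2 cells (endogenous full-length ER-alpha, 4×ERE-luciferase) were held 5 days in phenol red-free medium with 10% charcoal-stripped FBS, plated, then given 10.0nM ICI-182,780 and compounds at 15 concentrations for 22hr at 37C; viability read by CellTiter-Fluor fluorescence.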

[6] = target: Progesterone receptor (Homo sapiens) (UniProt P06401); experiment: qHTS assay to identify small molecule antagonists of the progesterone receptor (PR) signaling pathway (AID 1346795; active = well fitted inhibition curve with a large enough effect in the signal ratio in the repeat runs, not every such curve was filed as active; the % refers to the signal ratio)
Sequence of Progesterone receptor (Homo sapiens) (P06401 whole entry, looked up): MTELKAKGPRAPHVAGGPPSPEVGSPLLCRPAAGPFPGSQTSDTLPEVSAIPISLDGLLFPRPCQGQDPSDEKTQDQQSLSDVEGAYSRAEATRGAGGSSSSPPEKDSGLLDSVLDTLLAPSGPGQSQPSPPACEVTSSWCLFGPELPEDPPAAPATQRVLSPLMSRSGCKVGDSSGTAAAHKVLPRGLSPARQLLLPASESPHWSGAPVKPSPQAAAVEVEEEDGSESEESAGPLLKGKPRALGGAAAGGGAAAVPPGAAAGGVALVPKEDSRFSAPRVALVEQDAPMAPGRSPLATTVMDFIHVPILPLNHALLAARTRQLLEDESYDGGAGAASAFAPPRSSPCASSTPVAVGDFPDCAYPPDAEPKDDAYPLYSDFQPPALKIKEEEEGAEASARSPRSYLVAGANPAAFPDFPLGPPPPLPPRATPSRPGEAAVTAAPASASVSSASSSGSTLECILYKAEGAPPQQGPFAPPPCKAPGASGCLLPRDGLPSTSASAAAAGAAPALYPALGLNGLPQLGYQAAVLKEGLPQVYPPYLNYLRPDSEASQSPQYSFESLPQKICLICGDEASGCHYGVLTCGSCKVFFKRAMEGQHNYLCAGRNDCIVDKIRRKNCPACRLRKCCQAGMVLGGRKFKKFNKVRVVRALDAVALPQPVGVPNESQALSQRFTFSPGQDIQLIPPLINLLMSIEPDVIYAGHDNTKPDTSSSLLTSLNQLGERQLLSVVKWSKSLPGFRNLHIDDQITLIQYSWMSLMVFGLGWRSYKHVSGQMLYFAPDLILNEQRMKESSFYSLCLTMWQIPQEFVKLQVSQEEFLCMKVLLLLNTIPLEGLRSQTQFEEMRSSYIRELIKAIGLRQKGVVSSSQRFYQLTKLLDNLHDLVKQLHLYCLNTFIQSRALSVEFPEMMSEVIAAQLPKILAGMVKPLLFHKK
Outline: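 After 6 hr plating at 37C in 2% stripped-serum medium, PR-UAS-bla HEK293T cells got compounds, then 1 nM R5020. Sixteen hours later, LiveBLAzer substrate was applied for 2 hr at room temperature and fluorescence was recorded.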

[7] = qHTS assay to identify small molecule antagonists of the progesterone receptor (PR) signaling pathway - cell viability counter screen (AID 1346798); note: series mostly up to about 92 µM; nearly all actives have a fitted effect of over 50% in size
Outline: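 Viability was determined by ATP-based luminescence (CellTiter-Glo) in PR-UAS-bla HEK293T cells cultured in 2% charcoal-stripped serum and incubated 16 hr with compounds under R5020 stimulation.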

[8] = qHTS assay to identify small molecule antagonists of the TGF-beta/Smad signaling pathway - cell viability counter screen (AID 1346824); note: nearly all actives have a fitted effect of over 50% in size
Outline: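 SBE-bla HEK 293T cells were plated overnight at 37 C, then given compounds in DMSO plus TGF-beta1 (added as 0.25 ng/mL solution) for 5 hr. After the bla read, CellTiter-Glo was added to the same wells and luminescence read after 30 min at room temperature.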

[9] = qHTS assay to identify small molecule agonists of the TGF-beta/Smad signaling pathway - cell viability counter screen (AID 1346829); note: top concentration of the series differs between compounds; nearly all actives have a fitted effect of over 45% in size
Outline: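 Here the cytotoxicity of library compounds is measured in SBE-bla HEK 293T cells treated for 5 hr, using CellTiter-Glo added to wells already read for the beta-lactamase reporter.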

[10] = qHTS assay to identify small molecule agonists of the TGF-beta/Smad signaling pathway (AID 1346859; active = well fitted activation curve with a large enough effect in the signal ratio in the repeat runs, not every such curve was filed as active; the % refers to the signal ratio; note: series mostly up to about 77 µM)
Outline: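 Dual-wavelength fluorescence (460/530 nm emission) quantified beta-lactamase expression under the Smad binding element in HEK 293T cells following 5 hr compound treatment at 37 C.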

[11] = Human pregnane X receptor (PXR) small molecule agonists, qHTS cell viability counter screen (AID 1346977); note: nearly all actives have a fitted effect of over 50% in size
Outline: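 HepG2 cells stably carrying the PXR-Luc reporter are cultured with 5% charcoal-stripped FBS and treated with compounds for 24hr. CellTiter-Fluor is added at 23hr and fluorescence is read after 1hr.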

[12] = Caspase-3/7 induction in HepG2 cells by small molecules, qHTS assay (AID 1346978); note: nearly all actives have a fitted effect of over 15% in size
Outline: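 Wild-type HepG2 cells (2,000/well) were settled 5 h at 37 C, 5% CO2, then exposed to compounds in DMSO for 17 h. Caspase-3/7 activity was read by luminescence 30 min after adding Caspase-Glo 3/7 reagent at room temperature.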

[13] = Caspase-3/7 induction in CHO-K1 cells by small molecules, qHTS assay (AID 1346980); note: nearly all actives have a fitted effect of over 15% in size
Outline: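 Wild-type cells were seeded at 1,500 per well and settled 5 hr at 37 C, 5% CO2, then exposed to DMSO-dissolved compounds for 17 hr. Caspase-Glo 3/7 reagent was added, and luminescence was read after 30min at room temperature.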

[14] = Caspase-3/7 induction in HepG2 cells by small molecules, qHTS cell viability counter screen (AID 1346981); note: series mostly up to about 92 µM; nearly all actives have a fitted effect of over 30% in size
Outline: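 Wild-type HepG2 cells (2,000/well) were allowed to settle for 5 hr at 37 C, 5% CO2, then dosed with compounds in DMSO by pin transfer. After 16 hr at 37 C, CellTiter-Fluor was added and fluorescence read 1 hr later.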

[15] = target: Progesterone receptor (Homo sapiens) (UniProt P06401); experiment: qHTS assay to identify small molecule agonists of the progesterone receptor (PR) signaling pathway (AID 1346784; calls by dose curve; note: nearly all actives have a fitted effect of over 30% in size)
Outline: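 The screen uses PR-UAS-bla HEK 293T cells in charcoal-stripped serum (2%). Compounds are applied for 16 hr at 37C after a 6 hr pre-incubation, and reporter activity is detected with a FRET beta-lactamase substrate after 2 hr at room temperature.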

[16] = target: Thyrotropin-releasing hormone receptor (Homo sapiens) (UniProt P34981); experiment: qHTS assay to identify small molecule antagonists of the thyrotropin-releasing hormone receptor (TRHR) signaling pathway (AID 1346877; active = well fitted inhibition curve with a large enough effect in the repeat runs, not every such curve was filed as active; note: series mostly up to about 51 µM)
Sequence of Thyrotropin-releasing hormone receptor (Homo sapiens) (P34981 whole entry, looked up): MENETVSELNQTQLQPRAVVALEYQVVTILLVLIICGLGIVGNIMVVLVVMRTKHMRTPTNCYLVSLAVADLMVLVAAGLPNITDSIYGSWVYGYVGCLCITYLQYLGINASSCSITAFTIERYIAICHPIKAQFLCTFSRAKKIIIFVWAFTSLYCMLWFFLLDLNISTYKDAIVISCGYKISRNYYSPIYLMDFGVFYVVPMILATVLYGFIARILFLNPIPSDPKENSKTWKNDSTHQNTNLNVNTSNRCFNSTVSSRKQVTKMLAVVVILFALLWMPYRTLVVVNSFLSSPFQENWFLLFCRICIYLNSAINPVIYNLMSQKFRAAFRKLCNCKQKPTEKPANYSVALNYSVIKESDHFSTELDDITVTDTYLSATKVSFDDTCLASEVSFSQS
Outline: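 TRHR-expressing HEK293 cells were seeded, cultured 18 h at 37 °C, then loaded with calcium dye for 2 h. Compounds were pre-incubated 5 min at room temperature before 1 nM TRH (final) was added, and kinetic fluorescence was recorded for 3 min.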

[17] = target: Thyrotropin-releasing hormone receptor (Homo sapiens) (UniProt P34981); experiment: qHTS assay to identify small molecule agonists of the thyrotropin-releasing hormone receptor (TRHR) signaling pathway (AID 1346891; calls by dose curve; note: series mostly up to about 58 µM)
Outline: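 Kinetic fluorescence (3 min, 1 s intervals) reported intracellular calcium after compound transfer onto TRHR-Hek293 cells pre-loaded with dye for 2 h at 37 °C.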

[18] = Caspase-3/7 induction in CHO-K1 cells by small molecules, qHTS cell viability counter screen (AID 1346979); note: nearly all actives have a fitted effect of over 35% in size
Outline: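 Seeding: 1,500 CHO-K1 cells/well. Rest: 5hr, 37C. Treatment: compounds in DMSO, 16hr. Read: CellTiter-Fluor, 1hr, fluorescence.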

[19] = qHTS assay to identify small molecule agonists of the progesterone receptor (PR) signaling pathway - cell viability counter screen (AID 1346799; calls by dose curve; note: nearly all actives have a fitted effect of over 45% in size)
Outline: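 Viability was scored by ATP luminescence (CellTiter-Glo, 30 min, room temperature) in the same wells used for the reporter readout, after 16 hr compound exposure of PR-UAS-bla HEK293T cells.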

Measured: Potency

COC(/C=C(\C)CCC=C(C)C)OC
not listed: [15] | [16] | [17] | [18] | [19]
inactive: all other assays above

CCN(CCO)c1cccc(C)c1
not listed: [6] | [19]
inactive: all other assays above

Cc1cccc(C(=O)O)c1[N+](=O)[O-]
not listed: [15]
inactive: all other assays above

C[C@H](CCC(=O)O)[C@H]1CC[C@H]2[C@@H]3[C@H](O)C[C@@H]4C[C@H](O)CC[C@]4(C)[C@H]3C[C@H](O)[C@]12C
not listed: [5] | [7] | [16] | [17]
inactive: all other assays above

CC(=O)/C=C/c1ccco1
not listed: [4] | [7] | [14]
inactive: all other assays above

CC(C)CCO
not listed: [15] | [16] | [17]
inactive: all other assays above

CC(=O)c1ccc(OCC(=O)N2CCCCC2)cc1
not listed: [14] | [15]
inactive: all other assays above

CC(=O)OC(C)c1ccccc1 (centres undefined)
not listed: [15] | [19]
inactive: all other assays above

CC(Cl)COP(=O)(OCC(C)Cl)OCC(C)Cl (centres undefined)
not listed: [6]
inactive: all other assays above

Nc1nc(=O)n([C@@H]2O[C@H](CO)[C@@H](O)[C@@H]2F)cc1I
not listed: [7] | [15]
inactive: all other assays above

CCCCC(=O)N(C)C
not listed: [6] | [7]
inactive: all other assays above

CC(C)CCC(=O)CCC(C)C
not listed: [15]
inactive: all other assays above

Cc1oc(=O)oc1CN1CCN(c2cc3c(cc2F)c(=O)c(C(=O)O)c2n3C(C)S2)CC1 (centres undefined)
not listed: [10] | [15]
inactive: all other assays above

FC(F)(F)/C(=N\OCC1OCCO1)c1ccc(Cl)cc1
not listed: [15] | [19]
inactive: all other assays above
